Inconclusive results are not listed. A number with no mark means an inactive call. Calls of active or inactive are those of the source. The call rests on the fitted dose curve; in most records, active means well fitted inhibition curve with a large enough effect in the repeat runs; inconclusive means weak or mixed curves; inactive means flat fitted curve, though single readings scatter.
On the % scale 0 is the no-effect control and ±100 the full control effect; potency means the concentration at half of the fitted maximal effect.

Sequence of Cytochrome P450 2D6 (Homo sapiens) (P10635 whole entry, looked up): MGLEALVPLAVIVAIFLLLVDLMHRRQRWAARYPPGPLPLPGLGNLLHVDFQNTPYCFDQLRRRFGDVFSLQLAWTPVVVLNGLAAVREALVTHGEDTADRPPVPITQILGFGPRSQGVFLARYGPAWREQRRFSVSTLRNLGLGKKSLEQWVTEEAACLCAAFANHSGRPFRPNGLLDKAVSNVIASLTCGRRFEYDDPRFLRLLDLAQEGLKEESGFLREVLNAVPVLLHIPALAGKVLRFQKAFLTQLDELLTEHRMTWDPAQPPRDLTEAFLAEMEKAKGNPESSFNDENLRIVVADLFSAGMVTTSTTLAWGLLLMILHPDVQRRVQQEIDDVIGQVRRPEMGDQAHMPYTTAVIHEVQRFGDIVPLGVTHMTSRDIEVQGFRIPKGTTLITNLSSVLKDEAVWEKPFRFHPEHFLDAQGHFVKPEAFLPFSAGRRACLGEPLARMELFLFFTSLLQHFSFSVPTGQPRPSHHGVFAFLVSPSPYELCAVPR

In the assay the target is Cytochrome P450 2D6 (Homo sapiens) (UniProt P10635). Briefly: Cytochrome P450 family 2 subfamily D member 6 (CYP2D6) small molecule antagonists: luciferase biochemical (cell-free) qHTS assay (AID 1645840). Further: nearly all actives have a fitted effect of over 55% in size. To be noted: P450-Glo CYP2D6 enzyme, luciferin luminescence, 1 h; series mostly up to 57.4 µM; activity change, negative = inhibition: at the top concentration. In a few lines:
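P450-Glo CYP2D6 system: proluciferin substrate converted by enzyme to luciferin, read by luminescence proportional to activity. Enzyme-substrate mix with compound 10 min at room temperature, then NADPH regeneration 1 h before detection reagent.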
For orientation: Quantitative high-throughput screening tests each substance at several concentrations.
As for `CCCOCc1cc(CN2CCN(c3ccccc3OC)CC2)c(O)c2ncccc12`, the Potency was 13.5 µM (active).

In the case of `COc1ccc(-n2nc3c(N4CCCC(C(=O)NCc5ccc(C)cc5)C4)nnc(C)c3c2C)cc1` (stereo not given), the Potency was 3.79 µM (active).

In the case of `COc1ccc(NC(=O)c2nc(SCc3ccc(F)cc3)ncc2Cl)cc1`, the “activity change, negative = inhibition” value was -10.8%.

Turning to `CN1C(=O)c2ccccc2Sc2ccc(NC(=O)Cc3ccc(Cl)cc3)cc21`, the Potency is 6.01 µM (active).

As to `Cc1ccc(-n2ncc3c(NCCCn4ccnc4)ncnc32)cc1Cl`, the Potency was 3.79 µM (active).

As for `CN1N=C(N)c2cn([C@@H]3O[C@H](COP(=O)(O)O)[C@@H](O)[C@H]3O)c3ncnc1c23`, the “activity change, negative = inhibition” value was -8.56%.

For the molecule `OCCOCCOCCOCCOCCN1CCN(C(c2ccc(Cl)cc2)c2ccc(Cl)cc2)CC1`, the Potency was 8.49 µM (active).

Take `Cc1ccc(Cn2c(SCc3ccc(C(=O)N4CCCCCC4)cc3)nc3ccncc32)cc1`: the Potency was 7.56 µM (active).

`COc1ccc(NC(=O)Cn2cc(C(=O)c3cccs3)c3ccccc32)cc1`: the Potency was 2.68 µM (active).

As to `CC(=O)c1ccc(NC(=O)C2CCN(c3nnc(C)c4c(C)n(-c5ccccc5)nc34)CC2)cc1`, the Potency was 12 µM (active).

Turning to `CCc1ccc(CN(Cc2ccco2)C(=O)COc2ccccc2Cl)cc1`, the Potency is 7.56 µM (active).

`COc1ccc(Br)c2c1-c1nc(NC(=O)c3cccc(C)c3)sc1C2`: the “activity change, negative = inhibition” value was 2.02%.

Turning to `C[S+](=O)([O-])Nc1ccc(-c2ccc3nc(-c4cccc(OC(F)(F)F)c4)[nH]c3c2)cc1`, the “activity change, negative = inhibition” value was 15%.

Turning to `CCNC(=O)N1CCN(C(=O)c2cnc3cc(OC)ccc3c2N2CCC(C)(C#N)CC2)CC1`, the “activity change, negative = inhibition” value was -25.8%.

Regarding `CC1CCCCC1N(Cc1ccccc1)[S+](=O)([O-])c1ccc([S+](=O)([O-])N(C)C)cc1` (stereo not given), the “activity change, negative = inhibition” value was 22.3%.

With `C[C@H](O[C@H]1OCCN(Cc2n[nH]c(=O)[nH]2)[C@H]1c1ccc(F)cc1)c1cc(C(F)(F)F)cc(C(F)(F)F)c1`, the Potency was 10.7 µM (active).

Consider `O=C(CSc1nnc(-c2cccc(F)c2)c(-c2cccc(F)c2)n1)NC1CCCCC1`, for which the “activity change, negative = inhibition” value was -8.72%.

For the molecule `CCCCC[C@H](O)CC[C@@H]1[C@H]2Cc3cccc(OCC(=O)O)c3C[C@H]2C[C@H]1O`, the “activity change, negative = inhibition” value is 7.05%.

Turning to `COc1ccc2cc(Br)ccc2c1`, the “activity change, negative = inhibition” value was 8.95%.

As to `Cc1[nH]n2c(=O)cc(-c3ccc(Cl)cc3)nc2c1-c1ccccc1`, the “activity change, negative = inhibition” value was 2.23%.

As for `COc1ccc2c(CNCCc3ccccc3OC)c(C(=O)O)n(Cc3ccc(F)cc3Cl)c2c1`, the Potency was 12 µM (active).

As for `CC1(C#N)CCN(c2c(C(=O)N3CCN(S(C)(=O)=O)CC3)cnc3cc(F)c(F)cc23)CC1`, the “activity change, negative = inhibition” value was 3.35%.

`CC(C)OCc1cc(CN2CCN(c3ccccc3)CC2)c(O)c2ncccc12`: the “activity change, negative = inhibition” value is 12.9%.

In the case of `Cc1cc(-n2c(SCc3ccccc3F)nc3[nH]ncc3c2=O)ccc1Cl`, the Potency was 19 µM (active).

Turning to `Cc1onc(-c2ccccc2Cl)c1C(=O)Cl`, the “activity change, negative = inhibition” value was 16.8%.

On to `Cc1[nH]n2c(=O)cc(-c3ccccc3Cl)nc2c1-c1ccccc1`, for which the Potency was 16.9 µM (active).

With `Cc1nc2c3ccccc3nc(NNC(=O)CCC(=O)N3CCN(c4ccccc4)CC3)n2n1`, the “activity change, negative = inhibition” value was 0.916%.

`c1ccc(Cn2c(-c3ccc(OC[C@H](C4CCNCC4)n4c(-c5ccccc5)nc5ccccc54)cc3)nc3ccccc32)cc1`: the Potency was 12 µM (active).

For the molecule `Cn1c(=O)c2c(nc(CN3CCN(C(=O)C4CC4)CC3)n2Cc2ccccc2Cl)n(C)c1=O`, the “activity change, negative = inhibition” value was 6.76%.

With `O=C(O)c1cc(O)c2c(O)c3c(O[C@@H]4O[C@H](CO)[C@@H](O)[C@H](O)[C@H]4O)cccc3c(-c3c4cc(C(=O)O)cc(O)c4c(O)c4c(O[C@@H]5O[C@H](CO)[C@@H](O)[C@H](O)[C@H]5O)cccc34)c2c1`, the Potency was 15.1 µM (active).

`CC(=O)C1(O)Cc2c(O)c3c(c(O)c2C(OC2CC(N)C(O)C(C)O2)C1)C(=O)c1ccccc1C3=O` (stereo not given): the Potency was 12 µM (active).

As for `Cc1cccn2c(=O)c(/C=C(\C#N)c3nc4ccccc4s3)c(Oc3ccc(F)cc3)nc12`, the “activity change, negative = inhibition” value was 7.79%.

On to `Cc1ccc(C(=O)c2cn(CC(=O)Nc3ccc4c(c3)OCCO4)c3nc(C)ccc3c2=O)cc1`, for which the “activity change, negative = inhibition” value is 10.2%.

Take `CN[C@H](CC(C)C)C(=O)N[C@H]1C(=O)N[C@@H](CC(N)=O)C(=O)N[C@H]2C(=O)N[C@H]3C(=O)N[C@H](C(=O)N[C@H](C(=O)O)c4cc(O)cc(O)c4-c4cc3ccc4O)[C@H](O)c3ccc(c(Cl)c3)Oc3cc2cc(c3O[C@@H]2OC(CO)[C@@H](O)[C@H](O)[C@@H]2O[C@H]2C[C@](C)(N)[C@H](O)[C@H](C)O2)Oc2ccc(cc2Cl)[C@H]1O` (stereo not given in full): the “activity change, negative = inhibition” value is 3.2%.

Take `COc1ccc(CNC(=O)C2CCCN(c3nnc(C)c4c(C)n(-c5ccc(C)cc5)nc34)C2)cc1` (stereo not given): the Potency is 19 µM (active).

For the molecule `NCCOCCOCCOCCOCCN1CCN(C(c2ccc(Cl)cc2)c2ccc(Cl)cc2)CC1`, the Potency was 6.74 µM (active).

As to `COc1cc(C(c2c(C)[nH][nH]c2=O)c2c(C)[nH][nH]c2=O)ccc1OC(=O)c1cccc(C)c1`, the “activity change, negative = inhibition” value is 0.361%.

In the case of `COCCn1c(SCC(=O)Nc2ccc(F)c(Cl)c2)nc2c(oc3ccccc32)c1=O`, the Potency was 2.39 µM (active).

As for `CC(C)CCn1c(CN2CCN(C(=O)C(C)C)CC2)nc2c1c(=O)n(C)c(=O)n2C`, the “activity change, negative = inhibition” value was -0.298%.

For `CN1C(=O)NC(Cc2c[nH]c3c(Cl)cccc23)C1=O` (stereo not given), the “activity change, negative = inhibition” value was -12.3%.

The values above are taken from PubChem BioAssay (NCATS).
